Data published in PubChem BioAssay AID2148 (The Scripps Research Institute Molecular Screening Center, 2009).
Among all 2,400 compounds or so, about 1,500 (62%) were called active. Cut-off read from the data, not from the text of the source: active = inhibition above about 22%; inactive = the rest. The set was probably picked from earlier hits. These entries were drawn from the full list.

These compounds were tested against Melanin-concentrating hormone receptor 1 (Homo sapiens) (UniProt Q99705) (assay: antagonism of human MCHR1 receptor – cell-based, fluorescence, counter-screen for GPR7 antagonist project (AID 2148;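 note: 0% = vehicle with agonist and 100% = vehicle without agonist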)). Conditions: MCHR1-expressing cells, fluorescence antagonist assay; at 4.4 µM; stronger effect = higher value.
With c1ccc(C2CNCc3c2ccc2ccccc32)cc1 (stereo unspecified) the inhibition was 73.3% (active).
In the case of CN(c1ccccc1)S(=O)(=O)c1ccc(C(=O)NCCc2ccccc2)cc1, the inhibition is reported as 11.5% (inactive).
O=S(=O)(c1ccc(OCC(O)CN2CCN(c3ccccc3Cl)CC2)cc1)N1CCOCC1 (stereo unspecified) was tested, and the inhibition was 38.9% (active).
Cc1ccccc1Nc1nnc(SCC(=O)c2cc3ccccc3o2)s1 was tested, and the inhibition was 10.6% (inactive).
For COc1cc(OC)c(-n2cc(-c3ccc(Cl)cc3)[nH]c2=O)cc1Cl, the inhibition was 53.2% (active).
With Cc1ccc(SCc2cc(=O)[nH]c(N3CCCCC3)n2)cc1 the inhibition was -8.9% (inactive).
In the case of CC(C)(C)CC(C)(C)NCC(O)COCCOc1ccc(Br)cc1 (stereo unspecified), the inhibition is reported as 47.4% (active).
With CCOC(=O)C1CSC(CC(=O)Nc2ccc(OCC)cc2)C(=O)N1 (stereo unspecified) the inhibition was 3.62% (inactive).
O=[N+]([O-])c1ccc(N(CCO)Cc2ccccc2)c([N+](=O)[O-])c1 was tested, and the inhibition was 15.3% (inactive).
With Nc1nnc(SCC(=O)Nc2ccc3nc(SCC(=O)Nc4ccccc4)sc3c2)s1 the inhibition was 81.6% (active).
For Cc1cc(OC(C)C(=O)NC2CC(C)(C)NC(C)(C)C2)c2c(C)cc(=O)oc2c1 (stereo unspecified), the inhibition was -9.17% (inactive).
With Cc1ccc(C(=O)C[n+]2cc(-c3ccccc3)n3c2CCCCC3)cc1 the inhibition was 16.7% (inactive).
In the case of Cc1ccccc1CN1C[C@@H]2C[C@@H](c3cn(C)nc3-c3ccccc3)N3CCC[C@@]23C1=O, the inhibition is reported as 21.2% (inactive).
With O=C(NC(=O)c1ccccc1)Nc1ccccc1O the inhibition was 14.3% (inactive).
For COc1cc(OC)cc(C(=O)N[C@H](C(=O)OCC(=O)NC(C)c2ccccc2)C(C)C)c1 (stereo partly specified), the inhibition was 65% (active).
CCSc1nsc(NC(=O)Nc2cccc(C(C)=O)c2)n1 was tested, and the inhibition was 62% (active).
With Fc1ccc(-c2ccc(-c3nn4c(-c5ccco5)nnc4s3)o2)cc1 the inhibition was 12.7% (inactive).
O=C(COc1ccc(S(=O)(=O)Nc2cccc(C(F)(F)F)c2)cc1)N1CCOCC1 was tested, and the inhibition was 28% (active).
Cc1cccc(CS(=O)(=O)c2ncc(Cl)c(C(=O)Nc3ccc(F)cc3)n2)c1 was tested, and the inhibition was 92.1% (active).
In the case of COc1ccc(N=C2SC(C(=O)Nc3ccc(F)cc3)CC(=O)N2C)cc1 (stereo unspecified), the inhibition is reported as 3.76% (inactive).
COc1ccc(CS(=O)/C(Cl)=C(/Cl)C(=O)Nc2ccc(OC)nc2)cc1 (stereo unspecified) was tested, and the inhibition was 63.9% (active).
For CCc1ccc(NC(=O)c2ccc(Cn3cc([N+](=O)[O-])cn3)cc2)cc1, the inhibition was 35.1% (active).
For CC(=O)Nc1ccc(S(=O)(=O)N(C)CC(=O)NCCC2=CCCCC2)cc1, the inhibition was -1.52% (inactive).
For O=C(CSCc1ccc([N+](=O)[O-])cc1)NCCSCc1ccccc1, the inhibition was 28.9% (active).
In the case of Cc1ccc(NC2=C(Cl)C(=O)OC2OC(=O)c2ccccc2C)cc1 (stereo unspecified), the inhibition is reported as 39.7% (active).
For O=[N+]([O-])/C=C/c1ccc2c(ccn2Cc2ccccc2)c1, the inhibition was 104% (active).
N=c1n(CCc2ccccc2)c2ccccc2n1Cc1ccccc1F was tested, and the inhibition was 53.5% (active).
O=C(NCCCN1CCN(c2ccc(F)cc2)CC1)Nc1ccc([N+](=O)[O-])cc1 was tested, and the inhibition was 65.1% (active).
With O=C(CSc1nnc(-c2ccco2)o1)NCC(=O)c1ccccc1 the inhibition was 19.5% (inactive).
For CCc1c(C)nc2c(-c3ccccc3)c(C)nn2c1Nc1ccc(NC(C)=O)cc1, the inhibition was 24.5% (active).
C=CCSc1nsc(NC(=O)Nc2cccc(C(C)=O)c2)n1 was tested, and the inhibition was 68.9% (active).
